Here are results for 14 compounds from PubChem BioAssay.

The structures appear in SMILES notation. Unmarked numbers belong to inactive results. Calls of active or inactive are those of the source.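 Rule for the calls: active = thallium flux through the channel raised or lowered by more than 3 SD from vehicle-only wells, actives on both sides; inactive = the rest.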

Common to all, as to test: BK channel mutant inhibitors and activators – cell-based, U2OS BacMam, thallium flux, beta subunits, selectivity assay, profiling panel (AID 1259406);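 note: initial slope of Thallos dye fluorescence rise after thallium is added; log ratio against the mean of 0.3% DMSO vehicle wells on the same plate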
Experiment [1] has as its system F380Y. Particulars: U2OS BacMam BK variants, at 30 µM.
The subject of experiment [2] is F380Y/beta1. Particulars: U2OS BacMam BK variants, at 30 µM.
The subject of experiment [3] is F380Y/beta2Delta. Particulars: U2OS BacMam BK variants, at 30 µM.
Experiment [4] relates to F380Y/beta4. Particulars: U2OS BacMam BK variants, at 30 µM.
Experiment [5] has as its target Calcium-activated potassium channel subunit alpha-1 (Homo sapiens) + Leucine-rich repeat-containing protein 26 (Homo sapiens) (UniProt Q12791+Q2I0M4). Particulars: U2OS BacMam BK variants, F380Y/Slo1WT/gamma1, at 30 µM.
In experiment [6] the test system is R275C. Particulars: U2OS BacMam BK variants, at 30 µM.
Experiment [7] concerns R275C/beta1. Particulars: U2OS BacMam BK variants, at 30 µM.
For experiment [8], the system named is R275C/beta2Delta. Particulars: U2OS BacMam BK variants, at 30 µM.
The test system of experiment [9] is R275C/beta4. Particulars: U2OS BacMam BK variants, at 30 µM.
In experiment [10] the test system is R275C/Slo1WT/beta2. Particulars: U2OS BacMam BK variants, at 30 µM.

Chain of Calcium-activated potassium channel subunit alpha-1 (Homo sapiens) + Leucine-rich repeat-containing protein 26 (Homo sapiens) (Q2I0M4 whole entry, looked up, one chain of several): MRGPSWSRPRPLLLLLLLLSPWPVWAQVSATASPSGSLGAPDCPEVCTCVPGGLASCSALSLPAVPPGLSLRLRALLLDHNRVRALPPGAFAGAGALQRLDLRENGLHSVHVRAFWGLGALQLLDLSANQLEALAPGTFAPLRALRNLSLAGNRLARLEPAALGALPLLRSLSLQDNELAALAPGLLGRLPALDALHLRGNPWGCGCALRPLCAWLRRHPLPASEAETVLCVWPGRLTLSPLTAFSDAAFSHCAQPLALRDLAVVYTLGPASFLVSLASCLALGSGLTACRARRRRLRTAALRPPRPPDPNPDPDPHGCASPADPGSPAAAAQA

As for `CS(=O)(=O)Nc1ccc(N2CCN(c3ccc(C(F)(F)F)cn3)CC2)nc1`, the log fold change Tl+ flux in experiment [1] was 0.0216; in experiment [2], 0.0253; in experiment [3] it was 0.0364; in experiment [4], 0.0379; in experiment [5], 0.0373; in experiment [6], 0.0255. Besides, the log fold change Tl+ flux was 0.0101 in experiment [7], 0.0279 in experiment [8], 0.0149 in experiment [9] and 0.0171 in experiment [10].
As to `COCCCNC1=C(C#N)C(=O)NC(c2cccs2)S1` (stereo not given), the log fold change Tl+ flux in [1] is 0.041; in experiment [2], 0.00355; in [3], 0.0315; in experiment [4] it was -0.00136; in [5] it was 0.0147; in experiment [6], -0.0102. Further, the log fold change Tl+ flux was 0.0346 in experiment [7], 0.0144 in [8], -0.0186 in experiment [9] and -0.0245 in [10].
For `O=C(NCc1ccc2c(c1)OCO2)C1CCN(C(=O)OCc2ccccc2)CC1`, the log fold change Tl+ flux in experiment [1] was 0.035; in experiment [2], -0.0838 (active); in experiment [3] it was -0.059; in [4], -0.064; in experiment [5] it was 0.019; in experiment [6] it was 0.0676. The log fold change Tl+ flux in experiment [7] is 0.0117; in [8], -0.0269; in experiment [9] it was -0.0162; in [10] it was 0.0194.
As for `CC12CCC(c3c1nn(-c1ccccc1)c3C(F)(F)F)C2(C)C` (stereo not given), the log fold change Tl+ flux in [1] is 0.0382; in [2], 0.00752; in experiment [3], 0.00374; in experiment [4], 0.00603; in experiment [5], 0.00466; in experiment [6], 0.00439. Further, the log fold change Tl+ flux in experiment [7] was -0.0295; in experiment [8], 0.0124; in experiment [9] it was -0.0271; in experiment [10], -0.0353.
With `O=C(c1ccccc1)c1ccc2c(c1)Cc1ccccc1-2`, the log fold change Tl+ flux in [1] was 0.00926; in [2], -0.00651; in experiment [3] it was 0.0385; in experiment [4] it was -0.103 (active); in experiment [5], -0.0649; in [6], -0.0862 (active). For the same compound, the log fold change Tl+ flux in [7] was -0.0486; in experiment [8], -0.00396; in experiment [9] it was 0.00762; in experiment [10] it was -0.0152.
Take `O=C(ON(C(=O)c1ccc(F)cc1)C1C2CC3CC(C2)CC1C3)c1ccc(F)cc1` (stereo not given): the log fold change Tl+ flux is 0.0231 in experiment [1]; -0.0234 in [2]; 0.00474 in [3]; 0.0374 in [4]; 0.0901 in experiment [5]; 0.0436 in [6]. Besides, the log fold change Tl+ flux in [7] was -0.0159; in experiment [8], 0.00798; in experiment [9], 0.0539; in experiment [10], 0.0295.
For the compound `O=C(O)CSCC(=O)Nc1ccc(-c2nc3ccccc3s2)cc1`, the log fold change Tl+ flux in experiment [1] was -0.0115; in experiment [2], 0.19 (active); in [3], -0.0257; in [4], -0.0352; in experiment [5] it was 0.126 (active); in experiment [6], 0.0193. Further, the log fold change Tl+ flux in experiment [7] is 0.0504; in experiment [8], 0.0724; in experiment [9], 0.0271; in experiment [10], -0.022.
Take `O=S(=O)(Nc1ccccc1SCc1ccc2nonc2c1)c1cccs1`: the log fold change Tl+ flux in [1] is -0.159 (active); in [2], -0.065; in experiment [3], -0.0553; in [4], -0.14 (active); in experiment [5], -0.142 (active); in [6] it was -0.262 (active). The log fold change Tl+ flux is 0.0365 in experiment [7], -0.00587 in [8], -0.0288 in experiment [9] and -0.239 (active) in [10].
With `O=C(OCCSc1sccc1[N+](=O)[O-])c1ccc(Cl)cc1`, the log fold change Tl+ flux was -0.00334 in experiment [1]; -0.009 in experiment [2]; 0.0128 in experiment [3]; -0.0285 in experiment [4]; -0.0095 in experiment [5]; 0.0114 in experiment [6]. Moreover, the log fold change Tl+ flux is -0.0166 in experiment [7], 0.0149 in experiment [8], -0.01 in experiment [9] and 0.0278 in experiment [10].
Consider `O=C(CC(=O)NNC(=O)c1ccc(F)cc1)NNC(=O)c1ccc(F)cc1`, for which the log fold change Tl+ flux is 0.0677 in [1]; -0.0109 in [2]; 0.0456 in experiment [3]; -0.0066 in [4]; -0.0103 in experiment [5]; -0.0271 in experiment [6]. Besides, the log fold change Tl+ flux in experiment [7] is 0.0179; in experiment [8] it was 0.0309; in experiment [9], -0.00647; in [10] it was -0.086.
Regarding `CCCCCCCCCCCCSC(=S)Nc1ccc(Br)c(C)c1`, the log fold change Tl+ flux was -0.0409 in [1]; -0.00527 in experiment [2]; -0.0326 in experiment [3]; -0.000986 in experiment [4]; -0.031 in experiment [5]; 0.0399 in [6]. Besides, the log fold change Tl+ flux was 0.0206 in [7], -0.028 in experiment [8], 0.0416 in experiment [9] and 0.0211 in experiment [10].
Turning to `CC(=O)Oc1ccc(OC(C)=O)c2cc3c(OC(C)=O)ccc(OC(C)=O)c3cc12`, the log fold change Tl+ flux in experiment [1] was -0.0214; in [2], -0.0286; in experiment [3], -0.0254; in [4], 0.0175; in experiment [5] it was 0.0282; in experiment [6], -0.0106. The log fold change Tl+ flux in [7] was -0.0199; in [8] it was -0.0114; in experiment [9], -0.0622; in [10], 0.0234.
In the case of `CCc1[nH]c(=S)[nH]c(=O)c1C#N`, the log fold change Tl+ flux in [1] was -0.0598; in experiment [2], 0.0419; in [3] it was 0.0255; in [4], 0.0765; in [5] it was 0.0111; in experiment [6], 0.0263. Besides, the log fold change Tl+ flux was -0.0177 in [7], 0.00491 in experiment [8], 0.0228 in experiment [9] and 0.0561 in experiment [10].
With `CC(C)(C)OC(=O)N1CCC(c2nc(-c3ccc(Cl)s3)cs2)CC1`, the log fold change Tl+ flux in [1] was 0.0108; in [2] it was 0.0589; in experiment [3] it was -0.0352; in [4] it was -0.0115; in [5], -0.0565; in [6], -0.00778. Further, the log fold change Tl+ flux in [7] is 0.0364; in [8], 0.0302; in [9], 0.0463; in [10] it was 0.0374.
